Measurements as given in PubChem BioAssay AID624246 (National Center for Advancing Translational Sciences (NCATS), 2012).
The campaign covered roughly 370,000 compounds. About 100 (0.027%) were called active. Many of the other results were omitted from the sample, so actives are more common in it than they were. A number with no mark means an inactive call. The call rests on the fitted dose curve; in most records, active means well fitted inhibition curve with a large enough effect in the polarisation, with a control signal flat; inconclusive means small, poorly fitted or top-dose-only effect, or effect the other way, or a change in a side signal; inactive means no such curve, though single readings can be large or run the other way; the % refers to the polarisation.

Target: Transcriptional regulator ERG (Homo sapiens) (UniProt P11308)
Sequence (P11308 whole entry, looked up): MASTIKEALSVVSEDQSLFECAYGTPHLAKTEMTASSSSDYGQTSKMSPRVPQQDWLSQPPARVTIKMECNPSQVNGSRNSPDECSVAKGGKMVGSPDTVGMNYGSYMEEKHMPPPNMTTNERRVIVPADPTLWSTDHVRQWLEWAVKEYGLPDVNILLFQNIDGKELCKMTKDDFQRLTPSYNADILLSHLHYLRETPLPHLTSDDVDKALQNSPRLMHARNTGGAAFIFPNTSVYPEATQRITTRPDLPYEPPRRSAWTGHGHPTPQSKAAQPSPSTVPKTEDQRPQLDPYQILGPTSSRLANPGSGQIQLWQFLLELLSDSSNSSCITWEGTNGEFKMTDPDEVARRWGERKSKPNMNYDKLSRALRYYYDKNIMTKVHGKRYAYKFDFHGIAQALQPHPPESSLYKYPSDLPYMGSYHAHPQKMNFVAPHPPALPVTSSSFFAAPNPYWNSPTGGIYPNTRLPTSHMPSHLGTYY
Experiment: qHTS for Small Molecule Inhibitors of the ERG Ets/DNA interaction; further: % of control where 0% means no effect
Details: fluorescence polarization, His-ERG Ets domain / labelled DNA; series mostly up to 76.9 µM; FP activity, negative = inhibition: at the top concentration
Source text: The Ets family of proteins is a family of ~30 conserved transcription factors defined by the presence of an ~85 amino acid domain referred to as the Ets domain, which mediates sequence-specific DNA binding to a core DNA element GGAA/T.The Ets family member ERG has been linked to several neoplasms. […] More extensive studies of the effects of over-expression of ERG in prostate cells have recently been carried out and have shown that over-expression of ERG results in increased invasion. […] We will carry out a high throughout screen to identify inhibitors of the interaction between ERG and DNA using a fluorescence polarization (FP) assay with a His-tagged ERG Ets domain and fluorescently-labeled DNA probes to develop small molecule inhibitors of this interaction as probes to test this hypothesis and lay the groundwork for the development of targeted therapies against ERG. NIH Molecular Libraries Probe Production Network [MLPCN] NIH Chemical Genomics Center [NCGC] Grant: NS066464 PI Name: John Bushweller, University of Virgina
1.5 ul of protein solution (1 uM ERG domain in 300mM KCl, 50mM Tris-HCl, 1mM EDTA, 1mM DTT, pH 7.5); 20 nl Control plate and compound library plate; 1.5 ul mixture of 5 nM Fluorescein-DNA and 100nM Texas-615-DNA solution in same buffer as above solution; measure fluorescence polarization sequentially for fluorescein (Excitation = 480 nm, Emission = 535s, 535p nm) and Texas red (Excitation = 555 nm, Emission = 632s, 632p nm).

Structure (SMILES)	FP activity, negative = inhibition [%]
Cc1nn2c(=O)cc(COC(=O)c3cccc(NC(=O)COc4ccccc4Cl)c3)nc2s1	8.49
Fc1cccc(-n2ncc3c2ncn2nc(-c4ccccc4Cl)nc32)c1	-9.93
CCc1ccc(CNC(=O)c2ccc(CS(=O)c3ccc(Br)cc3)o2)cc1 (configuration not stated)	-7.46
CCOC(=O)c1c(NC(=O)/C=C/c2ccc(OC)cc2)sc2c1CCC(C)C2 (configuration not stated)	2.55
COc1cccc(-c2nnc(SCC(=O)N3CCC(C)CC3)o2)c1	1.34
Cc1ccc(-n2ncc3c(NCCCn4ccnc4)ncnc32)cc1Cl	-1.49
Fc1ccccc1Oc1ncnc2c1oc1ccccc12	-0.355
COc1cccc(Cn2c(SCc3ccc(C(=O)N4CCCCC4)cc3)nc3ccncc32)c1	-1.17
COc1ccc(OCC(=O)Nc2cccc(C(=O)OCc3cc(=O)n4nc(C)sc4n3)c2)cc1	-16
CCN1C(=O)c2ccccc2S(=O)c2ccc(C(=O)NCc3ccc(F)cc3)cc21 (configuration not stated)	-4.21
CCc1nc(-c2cc(S(=O)(=O)N3CCN(c4ccc(OC)cc4)CC3)ccc2OC)no1	-3.39
CCOc1ccccc1CNC(=O)c1ccc(-n2c(C)cc3c2CCC(C)C3)cc1 (configuration not stated)	5.18
CC1CCN(C(=O)Cn2c(=O)n(-c3ccc(Cl)cc3)c(=O)c3c4c(sc32)CCC4)CC1	4.19
COc1ccc(OC)c(NC(=O)CSC2=Nc3ccccc3C3=NC(CC(=O)NCc4ccc(F)cc4)C(=O)N23)c1 (configuration not stated)	5.04
O=C(NCc1ccccc1)c1ccc2c(c1)nc1n2CCCCC1	-0.294
CCc1nn(CC(=O)Nc2cccc(C)c2C)c(=O)c2cc3sccc3n12	13.6
CC(=O)Nc1ccc(NC(=O)CSc2nnc3c4cc(Br)ccc4n(C)c3n2)cc1	0.14
O=C1CN(C(=O)Nc2ccccc2C(F)(F)F)C(c2ccccc2)c2c(sc3c2CCCC3)N1 (configuration not stated)	6.74
CCOC(=O)c1ccc2c(c1)N(Cc1cccc(OC)c1)C(=O)c1ccccc1S2(=O)=O	-4.86
COc1cccc(Cn2c(CNS(=O)(=O)c3ccc(Cl)s3)nc3cccnc32)c1	-3.77
Cc1cccc(N2CCN(C(=O)c3cnc(N4CCCC4)nc3C)CC2)c1C	-2.02
Cc1ccc(NC(=O)c2nc(S(=O)(=O)Cc3cccc(C)c3)ncc2Cl)cc1	1.14
COc1ccc(Br)cc1C1CC(=O)Nc2c1c(C)nn2-c1nc(C)cc(C)n1 (configuration not stated)	-7.83
CCc1cc2c(cc(C(=O)OC)n2Cc2nc(-c3ccc(C)cc3)oc2C)s1	2.28

Structure (SMILES)	FP activity, negative = inhibition [%]
O=C(NCCCO)C(=O)Nc1c2c(nn1-c1ccccc1)CSC2	6.72
CCCn1c2ccccc2c2cnn(CC(=O)N(C)c3ccccc3CC)c(=O)c21	-8.81
COc1ccccc1-c1cc2nc(C)c(CCC(=O)O)c(C)n2n1	-0.16
Cc1ccc(Cn2c(CNC(=O)Cc3cccc(C)c3)nc3cccnc32)cc1	-4.25
COc1cc(NC(=O)Cn2nc(-c3ccc(C)c(C)c3)ccc2=O)cc(OC)c1	4.13
Cc1ccccc1-c1nc(CS(=O)(=O)CC(=O)Nc2cc(Cl)cc(Cl)c2)c(C)o1	1.85
COc1ccc(Cn2ccc3nc(C)c(C(=O)Nc4ccc(C)c(F)c4)cc3c2=O)cc1	-3.4
CCOc1cccc(C(=O)Nc2nnc(S(=O)(=O)N(C)c3ccc(C)cc3)s2)c1	0.655
COC(=O)c1sccc1S(=O)(=O)N(CC(=O)Nc1ccc(C)c(F)c1)c1ccc(C)c(C)c1	2.23
CCOc1ccccc1NC(=O)CN1CCN(S(=O)(=O)c2ccc(Br)cc2)CC1	2.57
Cc1cc(C)cc(NC(=O)CSc2oc(-c3ccccc3)nc2S(=O)(=O)c2ccc(Cl)cc2)c1	0.322
COc1ccccc1NC(=O)C1=C(C)Nc2nc(SCC(=O)c3ccc(C)cc3)nn2C1c1ccccc1C (configuration not stated)	-8.08
COc1ccc(NC(=O)CSc2nccn2C2CCCC2)cc1OC	-5.84
CCCc1nn2c(=O)cc(COC(=O)c3ccc(NC(=O)COc4ccc(F)cc4)cc3)nc2s1	3.44
CCCn1c(NCc2ccc(N(CC)CC)cc2)nc2ccccc21	-3.75
CCC1=Nc2cc(C(=O)NCCCOC(C)C)ccc2Sc2ccc(C)cc21	-0.0425
O=C(/C=C/c1cn(CC(O)CN2CCc3ccccc32)c2ccccc12)c1ccc(Br)cc1 (configuration not stated)	-7.5
Cc1cc(N2CCCC2)ccc1NC(=O)COc1ccc(Cl)cc1	47.5
CCOc1ccc(-c2nonc2NC(=O)c2oc3ccc(C)cc3c2C)cc1OCC	0.0958
CCC1(C)CC(=O)c2c(ccc3oc(C(=O)Nc4ccc(C(C)=O)cc4)c(C)c23)O1 (configuration not stated)	-5.73
COc1ccc(-c2cn3nc(N4CCC(C(=O)Nc5cccc(C)c5C)CC4)sc3n2)cc1	-1.85
CCOc1ccccc1NC(=O)CN1CCCN(Cc2cccc(Cl)c2)S1(=O)=O	4.01
O=C(CSc1oc(-c2ccco2)nc1S(=O)(=O)c1ccc(Cl)cc1)c1ccccc1	5.44
